Assay outcomes: PubChem, several laboratories
An excerpt weighted towards active compounds, which were near 2.2% of everything screened.
JMJD2C inh: inhibitors of human GASC-1 (JMJD2C) demethylase. GST-JMJD2C(1-420) H3K9me3 demethylation, DELFIA europium. inhibition, % at 2.35 µM. actives 0.069% (n = 330,000). AID 2099;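 active means more than half of a compound's replicate wells show inhibition beyond 50%, single wells judged on their own value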;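 further: signal counts dimethyl H3K9 product captured on neutravidin plate; 0% = median of DMSO wells and 100% = 0.3 times that DMSO median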
PHOSPHO1 inh: inhibitors of human PHOSPHO1 phosphatase. Q8TCT1. recombinant PHOSPHO1, absorbance phosphatase assay. inhibition, % at 13.3 µM. actives 1.1% (n = 290,000); in the data active means inhibition above about 60%
Mot1-301 SUMO: blocks SUMOylation pathway, rescuing yeast Mot1-301 growth; growth rescue, % at 18.8 µM; AID 2716; actives 1% (n = 320,000); S. cerevisiae Mot1-301 growth rescue, ATP luminescence, 38.5C; percent above DMSO median, 100 means doubled;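 active means every valid replicate shows activation above 250% relative to neutral control wells; inactive means the rest, any valid replicate at or below 250%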;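 further: OY570 slx delta 5 strain wells were the positive control but not used for scaling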
PvdQ acylase: P. aeruginosa PvdQ acylase inhibition; purified PvdQ acylase, fluorescence plate reader; inhibition, % at 10 µM; actives 0.063% (n = 340,000); AID 488965; in the data active means inhibition above about 30%, passing the limit was not always enough;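 further: 0% = vehicle neutral wells and 100% = reference inhibitor wells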
HDAC3 inhib: human HDAC3 inhibition. recombinant HDAC3, fluorogenic peptide/trypsin coupled, fluorescence. inhibition, % at 8.3 µM. actives 0.15% (n = 320,000); in the data active means inhibition above about 26%, passing the limit was not always enough
pCIP destab: lowers stability of the mouse p/CIP coactivator protein | actives 0.01% (n = 290,000) | Q05BA5 | decrease of EGFP signal, % at 10 µM | F442A p/CIP-EGFP cells, EGFP fluorescence, 16 h;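 active means EGFP signal decrease of at least 30% at 10 µM or well 3 SD below plate mean, unless failing retest; inactive means the rest, including hits failing retest or dose response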
Target sequence (Q05BA5 1-1403): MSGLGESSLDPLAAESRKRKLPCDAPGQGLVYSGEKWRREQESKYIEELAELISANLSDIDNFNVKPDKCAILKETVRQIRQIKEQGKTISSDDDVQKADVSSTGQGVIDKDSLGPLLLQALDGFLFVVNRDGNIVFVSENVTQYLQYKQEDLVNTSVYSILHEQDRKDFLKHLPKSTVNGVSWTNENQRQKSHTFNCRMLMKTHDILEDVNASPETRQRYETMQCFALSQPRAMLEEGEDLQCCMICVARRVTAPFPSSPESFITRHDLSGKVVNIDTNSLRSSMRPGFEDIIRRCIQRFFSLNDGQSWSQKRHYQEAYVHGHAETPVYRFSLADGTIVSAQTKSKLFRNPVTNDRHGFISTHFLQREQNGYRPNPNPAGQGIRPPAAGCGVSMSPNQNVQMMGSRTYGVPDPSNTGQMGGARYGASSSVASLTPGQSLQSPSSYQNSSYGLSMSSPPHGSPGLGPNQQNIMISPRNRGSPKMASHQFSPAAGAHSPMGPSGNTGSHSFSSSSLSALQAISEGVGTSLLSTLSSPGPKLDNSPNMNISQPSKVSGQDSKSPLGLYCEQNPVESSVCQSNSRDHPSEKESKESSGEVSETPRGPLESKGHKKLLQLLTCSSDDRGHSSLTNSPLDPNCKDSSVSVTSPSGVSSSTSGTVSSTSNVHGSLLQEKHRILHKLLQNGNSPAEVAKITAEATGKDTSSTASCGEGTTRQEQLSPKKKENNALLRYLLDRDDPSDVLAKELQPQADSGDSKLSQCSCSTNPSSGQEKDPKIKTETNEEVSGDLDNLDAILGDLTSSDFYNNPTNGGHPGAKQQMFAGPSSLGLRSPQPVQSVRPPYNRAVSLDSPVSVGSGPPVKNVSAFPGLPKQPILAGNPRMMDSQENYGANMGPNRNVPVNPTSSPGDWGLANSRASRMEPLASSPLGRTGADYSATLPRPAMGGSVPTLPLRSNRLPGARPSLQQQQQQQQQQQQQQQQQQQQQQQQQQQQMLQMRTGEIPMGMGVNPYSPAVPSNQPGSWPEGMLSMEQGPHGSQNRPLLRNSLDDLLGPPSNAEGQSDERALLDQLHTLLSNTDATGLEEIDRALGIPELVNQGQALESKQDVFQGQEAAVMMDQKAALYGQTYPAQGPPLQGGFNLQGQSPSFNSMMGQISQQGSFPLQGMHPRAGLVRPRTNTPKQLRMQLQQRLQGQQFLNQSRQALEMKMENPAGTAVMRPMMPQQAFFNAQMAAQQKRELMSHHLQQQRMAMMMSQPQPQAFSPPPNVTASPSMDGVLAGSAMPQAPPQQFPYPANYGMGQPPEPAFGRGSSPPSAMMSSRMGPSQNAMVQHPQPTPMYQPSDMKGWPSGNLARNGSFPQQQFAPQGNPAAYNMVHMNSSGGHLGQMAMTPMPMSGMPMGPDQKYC
Yeast Mot1 SUMO: inhibits SUMO pathway, affecting Mot1-301 yeast growth | shares compounds with Mot1-301 SUMO | S. cerevisiae Mot1-301 galactose growth, ATP luminescence, 24 h; -100 = growth of slx-deleted rescue strain | growth activity, percent, % at 42 µM | 2,300 tested, under 10 active;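 active means Signal drops as the depositor expects, and the fitted half-maximal dose is no more than ten times the top valid tested dose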;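 further: more negative values mean stronger growth rescue toward the control strain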
* marks the source's active call; other numbers are inactive results; [ ] = dose if it differs, or a comment.

What do the screens show for `CCOC(=O)C(C(=O)OCC)N(C#N)c1nc(N(C)C)nc(N(C)C)n1`?
JMJD2C inh: 4; PHOSPHO1 inh: 45; Mot1-301 SUMO: -22; PvdQ acylase: -3; HDAC3 inhib: -5; pCIP destab: -10

What do the screens show for `COC(=O)CN(C(=S)Nc1ccc(F)cc1)C1CC(=O)N(c2ccccc2)C1=O` (stereo not drawn)?
JMJD2C inh: -1; PHOSPHO1 inh: 16; Mot1-301 SUMO: 653*; PvdQ acylase: 5; HDAC3 inhib: -3; pCIP destab: 6; Yeast Mot1 SUMO: 0

Results for CCN(CC)c1ccc(NC(=O)Nc2ccccc2)cc1 ?
JMJD2C inh: 70; Mot1-301 SUMO: -14; PvdQ acylase: 23; HDAC3 inhib: -2; pCIP destab: -1

Results for CC1CC(C)(C)NC(=S)N1CC(=O)NCc1ccc(F)cc1 (stereo not drawn) ?
JMJD2C inh: -5; PHOSPHO1 inh: 20; Mot1-301 SUMO: 835*; PvdQ acylase: -14; HDAC3 inhib: 2; pCIP destab: -3; Yeast Mot1 SUMO: 0

What do the screens show for `Cc1ccc(OCC(=O)O/N=C(\N)Cc2ccc(Cl)cc2)cc1`?
JMJD2C inh: 24; PHOSPHO1 inh: 10; Mot1-301 SUMO: -14; PvdQ acylase: -14; HDAC3 inhib: -1; pCIP destab: -4

What do the screens show for `COC(=O)c1ccc(OC(=O)c2ccco2)cc1`?
JMJD2C inh: -6; PHOSPHO1 inh: 3; Mot1-301 SUMO: 18; PvdQ acylase: 81*; HDAC3 inhib: 56*; pCIP destab: 10

How did Nc1nc(SCc2nc3scc(-c4cccs4)c3c(=O)[nH]2)n[nH]1 do in these assays?
JMJD2C inh: 5; PHOSPHO1 inh: 24; Mot1-301 SUMO: active; PvdQ acylase: -15; HDAC3 inhib: -2; pCIP destab: 7; Yeast Mot1 SUMO: 0

Results for O=C(CNCc1ccccc1Cl)NCc1ccco1 ?
JMJD2C inh: -7; PHOSPHO1 inh: 39; Mot1-301 SUMO: 8; PvdQ acylase: -13; HDAC3 inhib: 7; pCIP destab: -1

Results for CC1CCC(C(C)C)C(OC(=O)COC(=O)c2cccn2C)C1 (stereo not drawn) ?
JMJD2C inh: -3; PHOSPHO1 inh: 12; Mot1-301 SUMO: 377*; PvdQ acylase: -17; HDAC3 inhib: 1; pCIP destab: -6; Yeast Mot1 SUMO: 0

How did CN(Cc1cn(-c2ccccc2)nc1-c1ccc2c(c1)OCO2)Cc1nccn1C do in these assays?
JMJD2C inh: -14; PHOSPHO1 inh: 0; Mot1-301 SUMO: -6; PvdQ acylase: 8; HDAC3 inhib: -3; pCIP destab: 2

How did Cc1cc(=O)n2[nH]c(-c3ccc(F)cc3)nc2n1 do in these assays?
JMJD2C inh: 3; PHOSPHO1 inh: -14; Mot1-301 SUMO: 551*; PvdQ acylase: -15; HDAC3 inhib: -4; pCIP destab: 0; Yeast Mot1 SUMO: 0

What do the screens show for `CN(C)CCNC(=O)c1onc(CSc2ccc(F)c(F)c2)c1C(=O)NCCN(C)C`?
JMJD2C inh: -1; PHOSPHO1 inh: 22; Mot1-301 SUMO: 578*; PvdQ acylase: -28; HDAC3 inhib: -2; pCIP destab: -5; Yeast Mot1 SUMO: 0

How did O=C(O)CCC(NC(=O)c1ccc(Cl)cc1)C(=O)O (stereo not drawn) do in these assays?
JMJD2C inh: -1; PHOSPHO1 inh: -11; Mot1-301 SUMO: active; PvdQ acylase: -9; HDAC3 inhib: -4; pCIP destab: 12; Yeast Mot1 SUMO: 0

Results for C(=N\N1CCN(C2c3ccccc3-c3ccccc32)CC1)/c1ccncc1 ?
JMJD2C inh: -1; PHOSPHO1 inh: 3; Mot1-301 SUMO: active; PvdQ acylase: -21; HDAC3 inhib: -6; pCIP destab: 4; Yeast Mot1 SUMO: 0

What do the screens show for `COc1ccc(Cl)cc1-c1nc(SCC(=O)N(C)C)n[nH]1`?
JMJD2C inh: -32; PHOSPHO1 inh: -16; Mot1-301 SUMO: 1; PvdQ acylase: -3; HDAC3 inhib: -1; pCIP destab: 1

What do the screens show for `CC(C)(C)OC(=O)CC[C@@H](C(=O)NCCCCCCCCCCC(=O)N1CCN(C(=O)OC(C)(C)C)CC1)n1cc(CCCCCNC(=O)OC(C)(C)C)nn1`?
JMJD2C inh: 1; Mot1-301 SUMO: 129; PvdQ acylase: 0; HDAC3 inhib: -7

How did Cc1sc(NC(=O)c2ccco2)c(C(c2cccnc2)N2CCN(c3ccc(F)cc3)CC2)c1C (stereo not drawn) do in these assays?
JMJD2C inh: 5; PHOSPHO1 inh: 34; Mot1-301 SUMO: 29; PvdQ acylase: 11; HDAC3 inhib: -4; pCIP destab: 2

How did COc1ccc(/C=N/NC(=O)c2cccnc2)cc1CN1CCOCC1 do in these assays?
JMJD2C inh: 20; PHOSPHO1 inh: 16; Mot1-301 SUMO: -19; PvdQ acylase: -2; HDAC3 inhib: 5; pCIP destab: -11

How did COc1ccc(C(=O)N=C2SC3CS(=O)(=O)CC3N2c2ccc(N(C)C)cc2)cc1OC (stereo not drawn) do in these assays?
JMJD2C inh: -5; PHOSPHO1 inh: 33; Mot1-301 SUMO: -11; PvdQ acylase: -15; HDAC3 inhib: 2; pCIP destab: -8

Results for COCCCn1c(=O)c2ccccc2n(Cc2ccccc2C)c1=O ?
JMJD2C inh: 1; PHOSPHO1 inh: 22; Mot1-301 SUMO: 455*; PvdQ acylase: -5; HDAC3 inhib: -1; pCIP destab: -2; Yeast Mot1 SUMO: 0

How did COc1ccc(CC(=O)NCC2CCCN(Cc3ccccc3Cl)C2)cc1 (stereo not drawn) do in these assays?
JMJD2C inh: -6; PHOSPHO1 inh: 8; Mot1-301 SUMO: -15; PvdQ acylase: -13; HDAC3 inhib: 1; pCIP destab: 2

Results for CC1=C/C(=N\OS(=O)(=O)c2ccccc2)C(C(C)C)=CC1=O ?
JMJD2C inh: 9; PHOSPHO1 inh: 4; Mot1-301 SUMO: 413*; PvdQ acylase: -11; HDAC3 inhib: 3; pCIP destab: 6; Yeast Mot1 SUMO: -3

How did Cn1c(SCC(=O)c2ccc(O)cc2O)nnc1-c1ccccc1 do in these assays?
JMJD2C inh: -3; PHOSPHO1 inh: 22; Mot1-301 SUMO: 12; PvdQ acylase: 6; HDAC3 inhib: 6; pCIP destab: 0

What do the screens show for `COc1cc(SC)ccc1C(=O)Nc1ccc2c(c1)CCC2`?
JMJD2C inh: 6; PHOSPHO1 inh: -4; Mot1-301 SUMO: 12; PvdQ acylase: 7; HDAC3 inhib: 6; pCIP destab: 4

How did Cc1nc(-c2ccncc2)sc1C(=O)Nc1ccc(Br)cc1 do in these assays?
JMJD2C inh: 53; PHOSPHO1 inh: -26; Mot1-301 SUMO: 745*; PvdQ acylase: -19; HDAC3 inhib: -1; pCIP destab: 4; Yeast Mot1 SUMO: 0

What do the screens show for `S=c1[nH]ccn1-c1cccc(Cl)c1`?
JMJD2C inh: -11; PHOSPHO1 inh: 40; Mot1-301 SUMO: 479*; PvdQ acylase: 4; HDAC3 inhib: -5; pCIP destab: -2; Yeast Mot1 SUMO: -1

What do the screens show for `COc1ccc(Cl)cc1C(=O)NNC(=O)C1CCCO1` (stereo not drawn)?
PvdQ acylase: 3
